The supplement of paper PMC7261846
Where a name gives a salt, the structure may show the parent alone. ± gives the uncertainty stated by the source.

Test system: Candida albicans SNY425 biofilm
Assay: biofilm OD600 with compound plus antifungal (OD600 (absorbance)); higher = more biofilm remaining
[1] = assay detail: disruption of 24-h mature biofilm (compound + antifungal for a second 24 h)
[2] = assay detail: sustained inhibition (compound + antifungal during 90-min adherence and 24-h growth)

CC(C)C[C@@H](C=O)NC(=O)[C@H](CC(C)C)NC(=O)[C@H](CC(C)C)NC(=O)OCc1ccccc1 + CC[C@H](C)C[C@H](C)CCCCCCCCC(=O)N[C@H]1C[C@@H](O)[C@@H](NCCN)NC(=O)[C@@H]2[C@@H](O)CCN2C(=O)[C@H]([C@H](O)CCN)NC(=O)[C@H]([C@H](O)[C@@H](O)c2ccc(O)cc2)NC(=O)[C@@H]2C[C@@H](O)CN2C(=O)[C@H]([C@@H](C)O)NC1=O [caspofungin] (first compound 12.5 µM)
biofilm OD600 [1]: 0.281 ± 0.0049
biofilm OD600 [2]: 0.193 ± 0.0098

O=C[C@@H]1CCCN1C(=O)[C@@H]1CCCN1C(=O)OCc1ccccc1 [Z-Prolyl-prolinal] + OC(Cn1cncn1)(Cn1cncn1)c1ccc(F)cc1F [fluconazole] (first compound 12.5 µM)
biofilm OD600 [1]: 0.247 ± 0.013
biofilm OD600 [2]: 0.0978 ± 0.0091

CCOC(=O)[C@H](CCc1ccccc1)N[C@@H](C)C(=O)N1CCC[C@H]1C(=O)O [Enalapril] + CC[C@H](C)C[C@H](C)CCCCCCCCC(=O)N[C@H]1C[C@@H](O)[C@@H](NCCN)NC(=O)[C@@H]2[C@@H](O)CCN2C(=O)[C@H]([C@H](O)CCN)NC(=O)[C@H]([C@H](O)[C@@H](O)c2ccc(O)cc2)NC(=O)[C@@H]2C[C@@H](O)CN2C(=O)[C@H]([C@@H](C)O)NC1=O [caspofungin] (first compound 12.5 µM)
biofilm OD600 [1]: 0.266 ± 0.012
biofilm OD600 [2]: 0.207 ± 0.011

N[C@H](C(=O)O)[C@@H]1CC(Cl)=NO1 [Acivicin] + C[C@@H]1[C@H](O)[C@@H](C)/C=C/C=C/C=C/C=C/C=C/C=C/C=C/[C@H](O[C@@H]2O[C@H](C)[C@@H](O)[C@H](N)[C@@H]2O)C[C@@H]2O[C@](O)(C[C@@H](O)C[C@@H](O)[C@H](O)CC[C@@H](O)C[C@@H](O)CC(=O)O[C@H]1C)C[C@H](O)[C@H]2C(=O)O [amphotericin B] (first compound 4 µM)
biofilm OD600 [1]: 0.31 ± 0.0054
biofilm OD600 [2]: 0.181 ± 0.006

C[C@]1(Cn2ccnn2)[C@H](C(=O)O)N2C(=O)C[C@H]2S1(=O)=O [Tazobactam] + OC(Cn1cncn1)(Cn1cncn1)c1ccc(F)cc1F [fluconazole] (first compound 12.5 µM)
biofilm OD600 [1]: 0.283 ± 0.011
biofilm OD600 [2]: 0.12 ± 0.0072

Cc1ccc(S(=O)(=O)N[C@@H](Cc2ccccc2)C(=O)CCl)cc1 + OC(Cn1cncn1)(Cn1cncn1)c1ccc(F)cc1F [fluconazole] (first compound 4 µM)
biofilm OD600 [1]: 0.241 ± 0.01
biofilm OD600 [2]: 0.0966 ± 0.012

CCCC[C@@H](C=O)NC(=O)[C@H](CC(C)C)NC(=O)OCc1ccccc1 [Calpeptin] + OC(Cn1cncn1)(Cn1cncn1)c1ccc(F)cc1F [fluconazole] (first compound 12.5 µM)
biofilm OD600 [1]: 0.26 ± 0.0076
biofilm OD600 [2]: 0.162 ± 0.01

N=C(N)Nc1ccc(C(=O)Oc2ccc3cc(C(=N)N)ccc3c2)cc1 [Nafamostat mesylate] + C[C@@H]1[C@H](O)[C@@H](C)/C=C/C=C/C=C/C=C/C=C/C=C/C=C/[C@H](O[C@@H]2O[C@H](C)[C@@H](O)[C@H](N)[C@@H]2O)C[C@@H]2O[C@](O)(C[C@@H](O)C[C@@H](O)[C@H](O)CC[C@@H](O)C[C@@H](O)CC(=O)O[C@H]1C)C[C@H](O)[C@H]2C(=O)O [amphotericin B] (first compound 12.5 µM)
biofilm OD600 [1]: 0.257 ± 0.012
biofilm OD600 [2]: 0.171 ± 0.011

CNC(=O)[C@H](Cc1c[nH]c2ccccc12)NC(=O)[C@@H](CC(=O)NO)CC(C)C + OC(Cn1cncn1)(Cn1cncn1)c1ccc(F)cc1F [fluconazole] (first compound 12.5 µM)
biofilm OD600 [1]: 0.272 ± 0.014
biofilm OD600 [2]: 0.158 ± 0.0086

Nc1ccc(CC(CC(=O)O)C(=O)O)cc1 [4-Amino-D, L-benzylsuccinic acid] + OC(Cn1cncn1)(Cn1cncn1)c1ccc(F)cc1F [fluconazole] (first compound 12.5 µM)
biofilm OD600 [1]: 0.291 ± 0.009
biofilm OD600 [2]: 0.12 ± 0.0067

Cc1c(O)cccc1C(=O)N[C@@H](CSc1ccccc1)[C@H](O)CN1C[C@H]2CCCC[C@H]2C[C@H]1C(=O)NC(C)(C)C [nelfinavir] + CC[C@H](C)C[C@H](C)CCCCCCCCC(=O)N[C@H]1C[C@@H](O)[C@@H](NCCN)NC(=O)[C@@H]2[C@@H](O)CCN2C(=O)[C@H]([C@H](O)CCN)NC(=O)[C@H]([C@H](O)[C@@H](O)c2ccc(O)cc2)NC(=O)[C@@H]2C[C@@H](O)CN2C(=O)[C@H]([C@@H](C)O)NC1=O [caspofungin] (first compound 12.5 µM)
biofilm OD600 [1]: 0.17 ± 0.0053
biofilm OD600 [2]: 0.127 ± 0.019

Cc1cccc(C)c1OCC(=O)N[C@@H](Cc1ccccc1)[C@@H](O)C[C@H](Cc1ccccc1)NC(=O)[C@H](C(C)C)N1CCCNC1=O [lopinavir] + CC[C@H](C)C[C@H](C)CCCCCCCCC(=O)N[C@H]1C[C@@H](O)[C@@H](NCCN)NC(=O)[C@@H]2[C@@H](O)CCN2C(=O)[C@H]([C@H](O)CCN)NC(=O)[C@H]([C@H](O)[C@@H](O)c2ccc(O)cc2)NC(=O)[C@@H]2C[C@@H](O)CN2C(=O)[C@H]([C@@H](C)O)NC1=O [caspofungin] (first compound 12.5 µM)
biofilm OD600 [1]: 0.153 ± 0.0047
biofilm OD600 [2]: 0.0941 ± 0.0079

CC(C)C[C@@H](C=O)NC(=O)[C@H](CC(C)C)NC(=O)[C@H](CC(C)C)NC(=O)OCc1ccccc1 + C[C@@H]1[C@H](O)[C@@H](C)/C=C/C=C/C=C/C=C/C=C/C=C/C=C/[C@H](O[C@@H]2O[C@H](C)[C@@H](O)[C@H](N)[C@@H]2O)C[C@@H]2O[C@](O)(C[C@@H](O)C[C@@H](O)[C@H](O)CC[C@@H](O)C[C@@H](O)CC(=O)O[C@H]1C)C[C@H](O)[C@H]2C(=O)O [amphotericin B] (first compound 12.5 µM)
biofilm OD600 [1]: 0.29 ± 0.0045
biofilm OD600 [2]: 0.209 ± 0.017

CO[C@@H]1[C@H](OC(=O)/C=C/C=C/C=C/C=C/C(=O)O)CC[C@]2(CO2)[C@H]1[C@@]1(C)O[C@@H]1CC=C(C)C [Fumagillin] + C[C@@H]1[C@H](O)[C@@H](C)/C=C/C=C/C=C/C=C/C=C/C=C/C=C/[C@H](O[C@@H]2O[C@H](C)[C@@H](O)[C@H](N)[C@@H]2O)C[C@@H]2O[C@](O)(C[C@@H](O)C[C@@H](O)[C@H](O)CC[C@@H](O)C[C@@H](O)CC(=O)O[C@H]1C)C[C@H](O)[C@H]2C(=O)O [amphotericin B] (first compound 12.5 µM)
biofilm OD600 [1]: 0.264 ± 0.0097
biofilm OD600 [2]: 0.185 ± 0.0052

CCC(C)[C@H](NS(=O)(=O)c1cccc2ccccc12)C(=O)N[C@H](C=O)Cc1c[nH]c2ccccc12 (some centres not stated) + CC[C@H](C)C[C@H](C)CCCCCCCCC(=O)N[C@H]1C[C@@H](O)[C@@H](NCCN)NC(=O)[C@@H]2[C@@H](O)CCN2C(=O)[C@H]([C@H](O)CCN)NC(=O)[C@H]([C@H](O)[C@@H](O)c2ccc(O)cc2)NC(=O)[C@@H]2C[C@@H](O)CN2C(=O)[C@H]([C@@H](C)O)NC1=O [caspofungin] (first compound 12.5 µM)
biofilm OD600 [1]: 0.253 ± 0.01
biofilm OD600 [2]: 0.18 ± 0.0089

CC(C)C[C@H](NP(=O)(O)O[C@@H]1O[C@@H](C)[C@H](O)[C@@H](O)[C@H]1O)C(=O)N[C@@H](Cc1c[nH]c2ccccc12)C(=O)O [Phosphoramidon] + C[C@@H]1[C@H](O)[C@@H](C)/C=C/C=C/C=C/C=C/C=C/C=C/C=C/[C@H](O[C@@H]2O[C@H](C)[C@@H](O)[C@H](N)[C@@H]2O)C[C@@H]2O[C@](O)(C[C@@H](O)C[C@@H](O)[C@H](O)CC[C@@H](O)C[C@@H](O)CC(=O)O[C@H]1C)C[C@H](O)[C@H]2C(=O)O [amphotericin B] (first compound 12.5 µM)
biofilm OD600 [1]: 0.28 ± 0.0089
biofilm OD600 [2]: 0.211 ± 0.0094

CCOC(=O)[C@H](CCc1ccccc1)N[C@@H](C)C(=O)N1CCC[C@H]1C(=O)O [Enalapril] + OC(Cn1cncn1)(Cn1cncn1)c1ccc(F)cc1F [fluconazole] (first compound 12.5 µM)
biofilm OD600 [1]: 0.258 ± 0.0055
biofilm OD600 [2]: 0.157 ± 0.015

CC(C)C[C@H](NC(=O)[C@@H](O)[C@H](N)Cc1ccccc1)C(=O)O [Bestatin·HCl] + OC(Cn1cncn1)(Cn1cncn1)c1ccc(F)cc1F [fluconazole] (first compound 12.5 µM)
biofilm OD600 [1]: 0.284 ± 0.013
biofilm OD600 [2]: 0.163 ± 0.011

Cc1c(O)cccc1C(=O)N[C@@H](CSc1ccccc1)[C@H](O)CN1C[C@H]2CCCC[C@H]2C[C@H]1C(=O)NC(C)(C)C [nelfinavir] + C[C@@H]1[C@H](O)[C@@H](C)/C=C/C=C/C=C/C=C/C=C/C=C/C=C/[C@H](O[C@@H]2O[C@H](C)[C@@H](O)[C@H](N)[C@@H]2O)C[C@@H]2O[C@](O)(C[C@@H](O)C[C@@H](O)[C@H](O)CC[C@@H](O)C[C@@H](O)CC(=O)O[C@H]1C)C[C@H](O)[C@H]2C(=O)O [amphotericin B] (first compound 12.5 µM)
biofilm OD600 [1]: 0.237 ± 0.0057
biofilm OD600 [2]: 0.112 ± 0.01

CNC(=O)[C@H](Cc1c[nH]c2ccccc12)NC(=O)[C@@H](CC(=O)NO)CC(C)C + C[C@@H]1[C@H](O)[C@@H](C)/C=C/C=C/C=C/C=C/C=C/C=C/C=C/[C@H](O[C@@H]2O[C@H](C)[C@@H](O)[C@H](N)[C@@H]2O)C[C@@H]2O[C@](O)(C[C@@H](O)C[C@@H](O)[C@H](O)CC[C@@H](O)C[C@@H](O)CC(=O)O[C@H]1C)C[C@H](O)[C@H]2C(=O)O [amphotericin B] (first compound 12.5 µM)
biofilm OD600 [1]: 0.281 ± 0.01
biofilm OD600 [2]: 0.194 ± 0.0098

C[C@H](CS)C(=O)N1CCC[C@H]1C(=O)O [Captopril] + CC[C@H](C)C[C@H](C)CCCCCCCCC(=O)N[C@H]1C[C@@H](O)[C@@H](NCCN)NC(=O)[C@@H]2[C@@H](O)CCN2C(=O)[C@H]([C@H](O)CCN)NC(=O)[C@H]([C@H](O)[C@@H](O)c2ccc(O)cc2)NC(=O)[C@@H]2C[C@@H](O)CN2C(=O)[C@H]([C@@H](C)O)NC1=O [caspofungin] (first compound 12.5 µM)
biofilm OD600 [1]: 0.286 ± 0.011
biofilm OD600 [2]: 0.198 ± 0.0082
